Reference: PubChem BioAssay AID492998 (Southern Research Specialized Biocontainment Screening …, 2010)
Among all 2,300 compounds or so, about 550 (24%) were called active. No rule for the calls is given here. Not all results are given here. Entries that show only a call come without a potency. Potency and affinity values are given separately.

experiment: Vero E6 cell cytotoxicity, dose response, cytotoxicity control for non-replicating M. tuberculosis project, secondary assay (AID 492998); settings: series mostly up to 20 µM

Structure (SMILES)	outcome
COc1ccccc1C1=NOC(COC(=O)c2ccc([N+](=O)[O-])cc2)C1 (stereo not drawn)	inactive
COCCNC(=O)c1cc2cc(Cl)cc(Cl)c2oc1=O	inactive
Cc1cccc(OC(=O)c2sc3ncn(C)c(=O)c3c2C)c1	inactive
CCn1c2ccccc2c2cc(CNCc3ccc(OC)cc3OC)ccc21	inactive
O=C(COc1ccc(Cl)cc1)OCC(=O)N1CCCc2ccccc21	inactive
CC(C)(C)/C(O)=C/c1nc2ccccc2oc1=O	inactive
COc1ccc(NC(=O)c2cnc(SC)nc2)cc1	inactive
COc1ccc(NC(=O)CO/N=C2/CCCc3nonc32)c(OC)c1	inactive
CCOC(=O)N1CCC(N2CCCC(C(=O)c3ccc4cc(OC)ccc4c3)C2)CC1 (stereo not drawn)	inactive
COc1ccc(C(=O)COC(=O)c2ccc(Cl)nc2)c(OC)c1	inactive
O=C(COC(=O)CC1CCCC1)Nc1ccc(OC(F)F)cc1	inactive
CCCCOC(=O)c1ccc(OC(=O)c2cccnc2)cc1	inactive
Cc1cc(C)cc(OC(=O)c2cccnc2)c1	inactive
CCc1cccc(OCCCn2ccnc2)c1	inactive
CN1/C(=C\C(=O)COC(=O)C2COc3ccccc3O2)C(C)(C)c2ccccc21 (stereo not drawn)	inactive
CN1/C(=C\C(=O)COC(=O)c2ccc([N+](=O)[O-])o2)C(C)(C)c2ccccc21	inactive
C=CC(=O)Oc1ccc(N2Cc3ccccc3C2=O)cc1	inactive

Structure (SMILES)	outcome
CC1=NN(C(=O)CCCc2ccccc2)C(O)(C(F)(F)F)C1 (stereo not drawn)	inactive
Cc1ccc(/C(O)=C/c2nc3ccccc3oc2=O)cc1	inactive
CN(CC(=O)Nc1ccc(Cl)cc1)C1CCCCC1	inactive
COc1ccc(OCCCC(=O)Nc2ccc(N3CCOCC3)cc2)cc1	inactive
CCOCCOC(=O)c1ccc(NC(=O)C2COc3ccccc3O2)cc1 (stereo not drawn)	inactive
CCOC(=O)COc1ccc2c(c1)c(C(C)=O)c(C)n2Cc1ccccc1	inactive
Cc1c(C(=O)N(C)C)sc2nc(-c3ccccn3)[nH]c(=O)c12	inactive
Cc1nnc(SCCC(=O)Nc2ccc(Cl)cc2)o1	inactive
Cc1nc2ccc(OC(=O)c3ccccc3)cc2s1	inactive
CCOc1ccc2nc(/N=C/c3nc(-c4ccccc4)oc3O)sc2c1	inactive
CCOc1ccc(OCC(=O)Nc2nccs2)cc1	inactive
O=C(COc1ccccc1)NNc1nc2ccccc2s1	inactive
CCCNC(=O)OCC12CC3CC(CC(C3)C1)C2	inactive
N=C1/C(=C/c2ccc(OC(=O)c3ccco3)cc2)C(=O)N=C2SC=CN12	inactive
c1ccc(CNCCC(Cc2ccccc2)c2ccco2)cc1 (stereo not drawn)	inactive
CC(C)(C)C(=O)/C=C/Nc1ccccc1O	inactive
